# Measurements published in PubChem BioAssay.
# What was measured:
# [1] = target: Tumor necrosis factor receptor superfamily member 10B (Homo sapiens) (UniProt O14763); experiment: caspase-8 TRAIL sensitization, hit retest, confirmation, cell-based, NB7+caspase-8, with/without TRAIL, luminescence panel (AID 651596); conditions: NB7 neuroblastoma + caspase-8, TRAIL sensitization, luminescence viability, with TRAIL, mean of runs, at 10 µM, stronger effect = higher value
# [2] = as above; conditions: NB7 neuroblastoma + caspase-8, without TRAIL, luminescence viability, without TRAIL, mean of runs, at 10 µM
# Chain of Tumor necrosis factor receptor superfamily member 10B (Homo sapiens) (O14763 whole entry, looked up): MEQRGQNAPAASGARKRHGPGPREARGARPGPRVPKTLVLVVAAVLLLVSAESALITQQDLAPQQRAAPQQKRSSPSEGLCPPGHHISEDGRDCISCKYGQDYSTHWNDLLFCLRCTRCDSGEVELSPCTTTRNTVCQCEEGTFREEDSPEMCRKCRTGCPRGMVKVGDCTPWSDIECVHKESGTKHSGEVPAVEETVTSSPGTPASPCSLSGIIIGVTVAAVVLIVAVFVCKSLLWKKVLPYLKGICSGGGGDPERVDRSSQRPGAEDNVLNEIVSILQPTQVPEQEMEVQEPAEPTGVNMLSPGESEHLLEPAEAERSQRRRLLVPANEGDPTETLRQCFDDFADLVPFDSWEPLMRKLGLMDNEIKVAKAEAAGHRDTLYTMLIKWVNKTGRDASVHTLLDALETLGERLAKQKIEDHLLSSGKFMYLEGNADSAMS
SMILES,activity [1] [%],activity [2] [%]
Cc1ccnc(NC(=O)CCC2CCCCC2)c1,60.2,46.5
Cc1nc(N)nc(N)c1/C=C/C(C)(C)c1ccc(Cl)cc1,54.5,61.7
C=CCNC(=O)c1ccc2c3n(nc2c1)-c1ccccc1CO3,89.8,90.5
Cc1ccc2c(c1)N=C(c1ccccc1)CC(C(Cl)Cl)=N2,29.4,18
CCc1nnc(NC(=O)c2nc(S(=O)(=O)Cc3ccccc3)ncc2Cl)s1,95.4,74.3
CCCCCCc1cc2cc(C(=O)Nc3ccc(OC)cc3)c(=O)oc2cc1O,36,32.5
COc1ccc2c(c1OC)C(=O)N(c1cccc(C)c1)C2,66.9,57.9
O=C(NCCc1ccccc1)C(c1cccs1)N(C(=O)CCl)c1ccc(Cl)cc1 (configuration not stated),99.5,99.5
COC(=O)c1ccccc1NC(=O)c1nc(S(=O)(=O)Cc2ccccc2)ncc1Cl,84.1,99.6
O=C(COc1ccc(/C=N/NC(=O)c2cc3ccccc3o2)cc1Br)Nc1ccccc1,93,96.8
Cc1ccc(-c2cc3nc4c(c(=O)n3[nH]2)CCCC4)cc1,55.2,54.7
O=c1c2ccccc2oc2ccc(NCCCn3ccnc3)cc12,44,30.3
COc1ccc(-c2cc3nc[nH]c(=O)c3s2)cc1,61.5,58.2
Cc1oc(-c2nc3ccccc3n2C)cc1C(=O)c1ccccc1,81.4,81
O=C(CCl)N=c1sccn1Cc1ccc(Cl)cc1Cl,99.3,99.2
Cc1ccc(NC(=O)Cn2ncc(Cl)c(Cl)c2=O)cc1S(=O)(=O)N1CCCCC1,86.5,99.5
